“And” between values parts separate entries of the source, which are not always exact repeats. Equal values may be shown once. The source made the active and inactive calls. The calls were made as follows: active = hit-call score of the fitted dose curve at least 0.9, where 1 is the maximum; inactive = score below 0.9.
Read-out: Matrix Metallopeptidase 1 (MMP1), MMP1 (gene 4312)
Assay: BSK_MyoF_MMP1: BioMAP Diversity Plus: MyoF Assay for Matrix Metallopeptidase 1 (MMP1) Biomarker Activity (AID 2284268)
Details: primary human lung fibroblasts
In short: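 ELISA readout of MMP1 in primary human lung fibroblast cultures, 24 h post-dosing. Gain of signal versus DMSO vehicle control defines activity. Parallel SRB staining (0.1% after 10% TCA fixation, 560 nm) flags overt cytotoxicity.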

Row | Structure (SMILES) | outcome | AC50
1 | CC(C)c1ccc(CO)cc1 | inactive | –
2 | COC[C@H](C)N(C(=O)CCl)c1c(C)csc1C | inactive | –
3 | O=C(O)C(F)(F)C(F)(F)C(F)(F)C(F)(F)C(F)(F)C(F)(F)C(F)(F)C(F)(F)C(F)(F)C(F)(F)F | inactive | –
4 | CCCCC(CC)CO[N+](=O)[O-] (configuration not stated) | – | 31.6 µM (active)
5 | CCOC(=O)/C=C(C)/C=C/C[C@@H](C)CCCC(C)C | – | 20 µM (active)
6 | CC(C)CCCCCCOC(=O)c1ccccc1C(=O)OCCCCCCC(C)C | inactive | –
7 | Nc1ncc([N+](=O)[O-])s1 | inactive | –
8 | O=Cc1cccc(Oc2ccccc2)c1 | inactive | –
9 | CCSC(C)CC1CC(=O)C(C(CC)=NOC/C=C/Cl)=C(O)C1 (configuration not stated) | inactive | –
10 | COP(=S)(OC)Oc1ccc(Sc2ccc(OP(=S)(OC)OC)cc2)cc1 | – | 7.48 µM (active)
11 | BrCCBr | inactive | –
12 | Nc1ccc(-c2ccc(N)c(Cl)c2)cc1Cl | – | 7.38 µM (active)
13 | CC1(C)Cc2cccc(O)c2O1 | inactive | –
14 | CC(=O)C(Cl)C(=O)N(C)C (configuration not stated) | inactive | –
15 | CCOP(=S)(OCC)SCCS(=O)(=O)CC | inactive | –
16 | Nc1cccc2ccccc12 | – | 20 µM (active)
17 | CCNc1nc(NC(C)(C)C)nc(SC)n1 | – | 31.5 µM (active)
18 | O=C(OC1CCCCC1)c1ccccc1C(=O)OC1CCCCC1 | – | 5.69 µM (active)

Row | Structure (SMILES) | outcome | AC50
19 | NC(=S)Nc1ccccc1 | inactive | –
20 | C(=NC1CCCCC1)=NC1CCCCC1 | – | 4.75 µM (active)
21 | Oc1ccc(-c2ccccc2)cc1 | inactive | –
22 | OCc1ccco1 | inactive | –
23 | O=S(=O)(c1ccc(Cl)cc1)c1ccc(Cl)cc1 | inactive | –
24 | COc1cc(OC)nc(NC(=O)NS(=O)(=O)c2ncccc2C(=O)N(C)C)n1 | inactive | –
25 | COP(=S)(OC)Oc1ccc(S(=O)(=O)N(C)C)cc1 | inactive | –
26 | CCCCCCCCC(=O)NCc1ccc(O)c(OC)c1 | inactive | –
27 | O=C(O)C(F)(F)C(F)(F)C(F)(F)C(F)(F)C(F)(F)C(F)(F)F | inactive | –
28 | O=C(O)CCC(F)(C(F)(F)F)C(F)(F)F | inactive | –
29 | COP(=S)(OC)Oc1cc(Cl)c(Cl)cc1Cl | – | 20 µM (active)
30 | ClC(Cl)=C(Cl)C(Cl)=C(Cl)Cl | inactive | –
31 | ClC1=C(Cl)[C@]2(Cl)[C@H]3[C@H]([C@H]4C=C[C@H]3C4)[C@@]1(Cl)C2(Cl)Cl | – | 20 µM (active)
32 | Oc1c(I)cc(I)cc1I | – | 5.11 µM (active)
33 | COP(=S)(OC)Oc1c(Cl)cc(C)cc1Cl | inactive | –
34 | O=[N+]([O-])c1ccc2c3c(cccc13)CC2 | – | 20 µM (active)
35 | CCOP(=S)(OCC)Oc1ccc(S(C)=O)cc1 (configuration not stated) | inactive | –
36 | COC(=O)c1sccc1S(=O)(=O)NC(=O)Nc1nc(C)nc(OC)n1 | inactive | –

Read-out: Matrix Metallopeptidase 1 (MMP1), MMP1 (gene 4312)
Assay: BSK_BF4T_MMP1: BioMAP Diversity Plus: BF4T Assay for Matrix Metallopeptidase 1 (MMP1) Biomarker Activity (AID 2284270)
Details: primary human bronchial epithelial cells with fibroblasts
In short: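 MMP-1 quantified by ELISA in primary human bronchial epithelial/dermal fibroblast co-cultures, 24 hours post-dosing, with DMSO as baseline; parallel sulforhodamine B staining (560 nm) tracks overt cytotoxicity.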

Row | Structure (SMILES) | AC50 | outcome
37 | O=C(O)C(F)(F)C(F)(F)C(F)(F)C(F)(F)C(F)(F)C(F)(F)C(F)(F)C(F)(F)C(F)(F)C(F)(F)F | 5.11 µM (active) and 5.66 µM (active) | –
38 | O=C(O)C(F)(F)C(F)(F)C(F)(F)C(F)(F)C(F)(F)C(F)(F)F | – | inactive
39 | O=C(O)CCC(F)(C(F)(F)F)C(F)(F)F | – | inactive

Read-out: Matrix Metallopeptidase 3 (MMP3), MMP3 (gene 4314)
Assay: BSK_BF4T_MMP3: BioMAP Diversity Plus: BF4T Assay for Matrix Metallopeptidase 3 (MMP3) Biomarker Activity (AID 2284271)
Details: primary human bronchial epithelial cells with fibroblasts
In short: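 MMP-3 level read by ELISA after 24 h chemical exposure of bronchial epithelial cell/dermal fibroblast co-cultures, fitted upward relative to DMSO. Parallel cultures stained with 0.1% SRB after TCA fixation gauge overt cytotoxicity.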

Row | Structure (SMILES) | AC50 | outcome
40 | O=C(O)C(F)(F)C(F)(F)C(F)(F)C(F)(F)C(F)(F)C(F)(F)C(F)(F)C(F)(F)C(F)(F)C(F)(F)F | 5.26 µM (active) and 3.33 µM (active) | –
41 | O=C(O)C(F)(F)C(F)(F)C(F)(F)C(F)(F)C(F)(F)C(F)(F)F | – | inactive
42 | O=C(O)CCC(F)(C(F)(F)F)C(F)(F)F | – | inactive

Reference: PubChem BioAssay (EPA / NIEHS)
